Source: PubChem BioAssay (NCATS)
Results filed as inconclusive are left out. Active and inactive are the calls of the source. The call rests on the fitted dose curve; in most records, active means well fitted cell-killing curve with a large enough effect; inconclusive means small, poorly fitted or top-dose-only effect, or effect the other way; inactive means flat fitted curve, though single readings scatter.

Columns and labels:
Assay in all cases: Primary qHTS to identify gynecologic anti-cancer compounds using libraries of approved drugs and bioactive compounds (AID 1345084); further: nearly all actives have a fitted effect of over 55% in size
CAOV3 = details: Gynecologic cancer cell panel viability, ATPlite luminescence, 48 h; series mostly up to 57.5 µM
In short: (§1)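 ATP-based viability (ATPlite), 1,000 cells/well, 16 h pre-incubation, 48 h compound at 37 C, 5% CO2, 15 min RT before read.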

CASKI = details: Gynecologic cancer cell panel viability, ATPlite luminescence, 48 h; series mostly up to 57.5 µM
In short: as §1

Es-2 = details: Gynecologic cancer cell panel viability, ATPlite luminescence, 48 h; series mostly up to 57.5 µM
In short: as §1

HeLa = details: Gynecologic cancer cell panel viability, ATPlite luminescence, 48 h; series mostly up to 57.5 µM
In short: as §1

Hek293T = details: Gynecologic cancer cell panel viability, ATPlite luminescence, 48 h, control line for the selectivity index; series mostly up to 57.5 µM
In short: as §1

JEG-3 = details: Gynecologic cancer cell panel viability, ATPlite luminescence, 48 h; series mostly up to 57.5 µM
In short: as §1

OV90 = details: Gynecologic cancer cell panel viability, ATPlite luminescence, 48 h; series mostly up to 57.5 µM
In short: as §1

PA-1 = details: Gynecologic cancer cell panel viability, ATPlite luminescence, 48 h; series mostly up to 57.5 µM
In short: as §1

SKOV3 = details: Gynecologic cancer cell panel viability, ATPlite luminescence, 48 h; series mostly up to 57.5 µM
In short: as §1

Tov-21-G = details: Gynecologic cancer cell panel viability, ATPlite luminescence, 48 h; series mostly up to 57.5 µM
In short: as §1

Tov112D = details: Gynecologic cancer cell panel viability, ATPlite luminescence, 48 h; series mostly up to 57.5 µM
In short: as §1
On the % scale 0 is the no-effect control and ±100 the full control effect.

CC(C)CC(=O)O[C@@H]1OC=C(CO[C@@H]2O[C@H](CO[C@@H]3O[C@H](CO)[C@@H](O)[C@H](O)[C@H]3O)[C@@H](O)[C@H](O)[C@H]2O)[C@H]2C[C@H](O)[C@@H](CO)[C@@H]12
inactive: Potency (CAOV3) | Potency (CASKI) | Potency (Es-2) | Potency (HeLa) | Potency (Hek293T) | Potency (JEG-3) | Potency (OV90) | Potency (PA-1) | Potency (SKOV3) | Potency (Tov-21-G) | Potency (Tov112D)

CC[C@H](C)/C=C(C)/C=C/C(=O)Cc1cc(O)c(C)c(O)c1C=O
inactive: Potency (CAOV3) | Potency (CASKI) | Potency (Es-2) | Potency (HeLa) | Potency (Hek293T) | Potency (JEG-3) | Potency (OV90) | Potency (PA-1) | Potency (SKOV3) | Potency (Tov-21-G) | Potency (Tov112D)

O=C(O[C@H]1[C@@H]2C[C@@H]3OC[C@@](O)([C@H]2[C@H](O[C@@H]2O[C@H](CO)[C@@H](O)[C@H](O)[C@H]2O)O3)[C@@H]1O)c1ccccc1
inactive: Potency (CAOV3) | Potency (CASKI) | Potency (Es-2) | Potency (HeLa) | Potency (Hek293T) | Potency (JEG-3) | Potency (OV90) | Potency (PA-1) | Potency (SKOV3) | Potency (Tov-21-G) | Potency (Tov112D)

OCC1=CC[C@@H]2C=CO[C@@H](O[C@@H]3O[C@H](CO)[C@@H](O)[C@H](O)[C@H]3O)[C@H]12
inactive: Potency (CAOV3) | Potency (CASKI) | Potency (Es-2) | Potency (HeLa) | Potency (Hek293T) | Potency (JEG-3) | Potency (OV90) | Potency (PA-1) | Potency (SKOV3) | Potency (Tov-21-G) | Potency (Tov112D)

O=C(NCC(=O)N1CC[C@H](NC2CCC(O)(c3ccc(-c4ncccn4)cn3)CC2)C1)c1cccc(C(F)(F)F)c1 (some centres undefined)
inactive: Potency (CAOV3) | Potency (CASKI) | Potency (Es-2) | Potency (HeLa) | Potency (Hek293T) | Potency (JEG-3) | Potency (OV90) | Potency (PA-1) | Potency (SKOV3) | Potency (Tov-21-G) | Potency (Tov112D)

C/C=C(\C)C(=O)O[C@@H](C)[C@H]1CC[C@]2(O)C3CCC4C[C@@H](OC5CC(OC)C(OC6CC(OC)C(OC7CC(OC)C(OC8OC(C)C(OC9OC(CO)C(O)C(O)C9O)C(OC)C8O)C(C)O7)C(C)O6)C(C)O5)CC[C@]4(C)C3[C@H](O)[C@@H](O)[C@]12C (some centres undefined)
inactive: activity change, negative = cytotoxicity (CAOV3) 3.47% [at 6.55 µM] | activity change, negative = cytotoxicity (CASKI) -2.65% [at 6.55 µM] | activity change, negative = cytotoxicity (Es-2) 10.2% [at 6.55 µM] | activity change, negative = cytotoxicity (HeLa) 3.49% [at 6.55 µM] | activity change, negative = cytotoxicity (Hek293T) 1.78% [at 6.55 µM] | activity change, negative = cytotoxicity (JEG-3) -1.08% [at 6.55 µM] | activity change, negative = cytotoxicity (OV90) 15.4% [at 6.55 µM] | activity change, negative = cytotoxicity (PA-1) 3.34% [at 6.55 µM] | activity change, negative = cytotoxicity (SKOV3) -4.09% [at 6.55 µM] | activity change, negative = cytotoxicity (Tov-21-G) 13.7% [at 6.55 µM] | activity change, negative = cytotoxicity (Tov112D) 8.06% [at 6.55 µM]

CC1C(=O)CC2C3C(O)CC(C(=O)O)C12CC3(C)C (centres undefined)
inactive: Potency (CAOV3) | Potency (CASKI) | Potency (Es-2) | Potency (HeLa) | Potency (Hek293T) | Potency (JEG-3) | Potency (OV90) | Potency (PA-1) | Potency (SKOV3) | Potency (Tov-21-G) | Potency (Tov112D)

Cc1nn(C)c(COc2ccc(N3CCN(S(=O)(=O)N(C)C)CC3)cc2)c1-c1cccc2c(CCCOc3cccc4ccccc34)c(C(=O)O)n(CCN3CCOCC3)c12
inactive: Potency (CAOV3) | Potency (CASKI) | Potency (Es-2) | Potency (HeLa) | Potency (Hek293T) | Potency (JEG-3) | Potency (OV90) | Potency (PA-1) | Potency (SKOV3) | Potency (Tov-21-G) | Potency (Tov112D)

C/C=C/C=C/C=C/C(=O)O[C@@H]1C=C(CO)C(O)(C(=O)O)[C@@]2(C)CCCC(C)(C)[C@H]12 (some centres undefined)
inactive: Potency (CAOV3) | Potency (CASKI) | Potency (Es-2) | Potency (HeLa) | Potency (Hek293T) | Potency (JEG-3) | Potency (OV90) | Potency (PA-1) | Potency (SKOV3) | Potency (Tov-21-G) | Potency (Tov112D)

CN[C@@H]1[C@@H](O)[C@@H](O[C@@H]2[C@@H](O)[C@H](O[C@H]3O[C@H](CN)[C@@H](O)[C@H](O)[C@H]3O)[C@@H](N)C[C@H]2NC(=O)[C@@H](O)CN)OC[C@]1(C)O
inactive: Potency (CAOV3) | Potency (CASKI) | Potency (Es-2) | Potency (HeLa) | Potency (Hek293T) | Potency (JEG-3) | Potency (OV90) | Potency (PA-1) | Potency (SKOV3) | Potency (Tov-21-G) | Potency (Tov112D)

N#CCc1ccc(O)cc1O[C@@H]1O[C@H](CO)[C@@H](O)[C@H](O)[C@H]1O
inactive: Potency (CAOV3) | Potency (CASKI) | Potency (Es-2) | Potency (HeLa) | Potency (Hek293T) | Potency (JEG-3) | Potency (OV90) | Potency (PA-1) | Potency (SKOV3) | Potency (Tov-21-G) | Potency (Tov112D)

CC(C#N)C(C)O[C@@H]1O[C@H](CO)[C@@H](O)[C@H](O)[C@H]1O (some centres undefined)
inactive: Potency (CAOV3) | Potency (CASKI) | Potency (Es-2) | Potency (HeLa) | Potency (Hek293T) | Potency (JEG-3) | Potency (OV90) | Potency (PA-1) | Potency (SKOV3) | Potency (Tov-21-G) | Potency (Tov112D)

CC(NC(=O)CC(=O)O)c1nc2ccccc2c(=O)[nH]1 (centres undefined)
inactive: Potency (CAOV3) | Potency (CASKI) | Potency (Es-2) | Potency (HeLa) | Potency (Hek293T) | Potency (JEG-3) | Potency (OV90) | Potency (PA-1) | Potency (SKOV3) | Potency (Tov-21-G) | Potency (Tov112D)

CC1=CC2(O)/C=C/C(C)(O)CC(O)/C=C/C(=O)OC23C(=O)NC(CC(C)C)C3C1C (centres undefined)
inactive: Potency (CAOV3) | Potency (CASKI) | Potency (Es-2) | Potency (HeLa) | Potency (Hek293T) | Potency (JEG-3) | Potency (OV90) | Potency (PA-1) | Potency (SKOV3) | Potency (Tov-21-G) | Potency (Tov112D)
